A selection: hits, their analogues and other compounds. The true share with any hit is near 11%.
AmpC inh detg = AmpC beta-lactamase inhibition with detergent present; AmpC hydrolysis of nitrocefin, absorbance 480 nm, 0.01% Triton; Potency, µM (top dose mostly 114 µM), for the others: top-dose activity change, negative = inhibition, usual class: inhibitors; hit rate 0.041% among 370,000; P00811;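 note: 0% = no-compound wells and -100% = no-enzyme wells; nearly all actives have a fitted effect of over 25% in size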
Target sequence (P00811 whole entry, looked up): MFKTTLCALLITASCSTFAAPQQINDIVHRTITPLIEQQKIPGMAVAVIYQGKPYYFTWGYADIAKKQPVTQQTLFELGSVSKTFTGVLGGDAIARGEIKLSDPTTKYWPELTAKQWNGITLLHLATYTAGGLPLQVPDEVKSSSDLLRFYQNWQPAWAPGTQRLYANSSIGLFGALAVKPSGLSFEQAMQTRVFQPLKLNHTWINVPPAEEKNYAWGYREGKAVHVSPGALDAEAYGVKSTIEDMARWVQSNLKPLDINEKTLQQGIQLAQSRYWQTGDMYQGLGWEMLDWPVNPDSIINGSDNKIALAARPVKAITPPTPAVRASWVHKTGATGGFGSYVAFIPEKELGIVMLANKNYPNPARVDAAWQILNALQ
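AmpC (5.3 nM in the dispensed reagent) in 20 mM phosphate pH 7.0 with 0.01% (detergent screen) or 0.0001% Triton X-100 was preincubated with compounds for 15 min at room temperature. Nitrocefin was then added from an 800 uM solution, and hydrolysis was followed at 480 nm.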
AMA1-RON2 inh = AMA1-RON2 (P. falciparum) interaction inhibition; AlphaScreen AMA1-biotinylated RON2 peptide binding; Potency, µM (highest dose often 58.2 µM), inactives show top-dose activity change, negative = inhibition, hits mostly inhibitors; hit rate 0.2% among 360,000; AID 720542;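 note: 0% = vehicle wells and -100% = peptide control; nearly all actives have a fitted effect of over 45% in size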
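AMA1 (3D7) with his tag at 25 nM final met compounds first, then biotinylated RON2 peptide at 25 nM; detection used donor plus acceptor beads, 10 µg/mL apiece, read by AlphaScreen after 30 min at room temperature.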
Pf growth 48h = P. falciparum growth inhibition at 48 hours (one generation) | P. falciparum luciferase growth in erythrocytes, 48 h | hit rate 5.9% among 310,000 | AID 504832 | Potency, µM (highest dose often 28.7 µM), without a hit: at the top dose activity change, negative = inhibition, hits mostly inhibitors
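Erythrocytes infected with P. falciparum carrying an integrated firefly luciferase reporter (2% hematocrit, 0.1% parasitemia final) were exposed to compounds in RPMI 1640 with 0.5% Albumax at 37 C, 5% CO2. Growth inhibition was scored as reduced luminescence.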
Pf growth 96h = inhibits malaria parasite growth, 96 h | P. falciparum luciferase reporter growth, 96 h | Potency, µM (highest dose often 28.7 µM), inactives show at the highest dose activity change, negative = inhibition, usual class: inhibitors | hit rate 6.9% among 320,000
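Compounds incubated with erythrocytes infected by luciferase-expressing P. falciparum (2% hematocrit, 0.05% parasitemia final) for 96 hours, 37 C in 5% CO2. Growth inhibition scored as decreased luciferase luminescence.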
HCV inhibitor = blocks hepatitis C virus | Huh7.5.1 HCVcc-Cre infection, luciferase reporter, 44 h | Potency, µM (titrated, usually from 41.8 µM), for inactives: top-dose activity change, negative = inhibition, hits mostly inhibitors | hit rate 3.4% among 340,000 | AID 651820
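Whole-lifecycle infectious HCVcc-Cre system; cells 1,000/well, compound then virus (~0.5 moi) added 4 h after plating, 44 h culture. Luciferase read 15 sec following 15 min substrate incubation, room temp.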
AmpC inh no detg = inhibitors of E. coli AmpC beta-lactamase without detergent | P00811 | AmpC nitrocefin hydrolysis, absorbance 480 nm, 0.0001% Triton | Potency, µM (highest dose often 57.1 µM), for inactives: at the highest dose activity change, negative = inhibition, most hits filed as inhibitors | hit rate 0.52% among 330,000 | AID 485341;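 note: plate controls were no compound for no effect and no enzyme for full effect; nearly all actives have a fitted effect of over 20% in size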
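AmpC (5.3 nM in the dispensed reagent) in 20 mM phosphate pH 7.0 with 0.01% (detergent screen) or 0.0001% Triton X-100 was preincubated with compounds for 15 min at room temperature. Nitrocefin was then added from an 800 uM solution, and hydrolysis was followed at 480 nm.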
Active calls of the source: *; i = inactive; ? = inconclusive; . = not tested or not shown; [ ] = another dose, or the depositor's remark. Calls come from the whole dose curve; as a rule, active = well fitted curve in the direction sought with a large enough effect; inconclusive = small, poorly fitted or top-dose-only effect, or another doubt; inactive = no such curve, though single readings can be large; an effect the other way counts as inactive or inconclusive. Unless noted, % is set by controls: 0 for no effect and ±100 for the full control effect; potency is the fitted concentration of half-maximal effect.

SMILES	AmpC inh detg	AMA1-RON2 inh	Pf growth 48h	Pf growth 96h	HCV inhibitor	AmpC inh no detg
CC1CCCN(S(=O)(=O)c2ccc(C(=O)Nc3ccccc3-c3nc4ccccc4[nH]3)cc2)C1 (stereo not drawn)	7%	-2%	1.5µM*	?	?	-19%
NC1=NC[C@@H](Cc2ccc(O)cc2)N1CCCCC1CCCCC1	3%	-1%	1.9µM*	1.2µM*	20%	-14%
Cc1ccc(C)c(NC(=O)CCCCCCCCCCC2COCCO2)c1 (stereo not drawn)	1%	-7%	-4%	13µM*	?	-45%
O=C(Nc1cccc(C(F)(F)F)c1)C12CC3CC(CC(C3)C1)C2	?	?	13µM*	-7%	7%	-15%
COC(=O)C1C2CC3c4[nH]c5cc(OC)ccc5c4CCN3CC2CC(O)C1OC (stereo not drawn)	.	-11%	.	.	-7%	.
CS(=O)(=O)Nc1ccc(C2=NN(C(=O)c3ccco3)C(c3ccc(F)cc3)C2)cc1 (stereo not drawn)	-3%	24%	?	?	-5%	-22%
C[N+]1(C)CC2=Cc3ccccc3CC2C1 (stereo not drawn)	-3%	13%	?	-4%	4%	-9%
CCOC(=O)c1c(C)oc2nc(C)nc(NCc3ccccc3Cl)c12	19%	.	.	.	.	.
Cc1ccc(S(=O)(=O)N2CCN(C(=O)Cc3ccccc3)CC2)cc1C	-9%	-3%	2%	?	8%	9%
Cc1cc(C)c2cc(C#N)c(N3CCCN(C(=S)NCCCN(C)C)CC3)nc2c1	-4%	-3%	-45%	10µM*	11µM*	33%
Cc1ccc(C2=NN(CCC(=O)NCCc3cccc(C)c3)C(=O)CC2)cc1	-9%	.	.	.	.	.
Cc1ccc(-c2cc3ccccc3nc2N2CCOCC2)cc1	1%	0%	-15%	-16%	10µM*	-1%
O=C(OCc1cccc(C(F)(F)F)c1)c1cc(S(=O)(=O)N2CCOCC2)ccc1F	?	15%	-30%	5%	10µM*	69%
COc1ccc(-c2ccc([C@H]3[C@H]4C=CC[C@@H](C)[C@@H]4C(=O)N3Cc3ccccc3)c(F)c2)cc1C	-5%	-16%	10µM*	?	20%	-3%
CCOC(=O)C1=C(C)N(C)C(C)=C(C(=O)OCC)C1c1ccccc1	-4%	-4%	5.2µM*	?	0%	-3%
COc1ccc(/C=N\NC(=O)c2ccccc2OC)cc1COc1c(F)c(F)c(F)c(F)c1F	3%	-5%	0%	?	?	26%
CN(C)S(=O)(=O)N1CCc2ccc(NC(=O)c3ccccc3Cl)cc2C1	-10%	-9%	5%	5.9µM*	?	-29%
Cc1nn(CCC(=O)N2CCN(c3ccccc3F)CC2)c(C)c1S(=O)(=O)N1CCCC1	-2%	.	.	.	.	.
Cc1ccn2c(Nc3ccc4c(c3)OCCO4)c(-c3ccc(N(C)C)cc3)nc2c1	4%	.	.	.	.	.
CCc1ccc(N(C(=O)CCC(=O)Nc2cc(C)on2)C(C(=O)NC(C)(C)C)c2ccc(OC)cc2)cc1 (stereo not drawn)	?	37%	2.1µM*	12%	?	77%
CC(=O)N1CC(C)Sc2ccc(S(=O)(=O)NC(C)c3ccccc3)cc21 (stereo not drawn)	-9%	10%	-3%	13µM*	?	20%
CNC(=S)N1CCN(c2ccc([N+](=O)[O-])cc2)CC1	1%	-2%	?	13µM*	-5%	-20%
CCC(CC)C(=O)NCCc1cc2ccc(C)cc2[nH]c1=O	?	18%	9%	0%	4%	-4%
CSc1cc(-c2ccccc2)n(C)c(=O)c1C#N	2%	-7%	3%	9%	10µM*	-34%
Cc1ccc(S(=O)(=O)N2CCOCC2)cc1C(=O)N1CCN(c2ccc(C(F)(F)F)cn2)CC1	.	0%	.	.	10µM*	237%
SMILES	AmpC inh detg	AMA1-RON2 inh	Pf growth 48h	Pf growth 96h	HCV inhibitor	AmpC inh no detg
COc1ccc(-c2nc(S(=O)(=O)c3ccc(Cl)cc3)c(N3CCCCCC3)o2)cc1	1%	.	.	.	.	.
CCCCN(C)CCNC(=O)c1cc2c(-c3cccc(OC)c3)nn(C)c2s1	-10%	-9%	1.5µM*	-19%	?	41%
COc1ccc(CN2CC(=O)N(c3cccc(Cl)c3)C2=S)cc1OC	-7%	-5%	10µM*	0%	-12%	31%
COc1ccc(NC(=O)Cc2c(SC)c3ccccc3n2Cc2ccccc2)cc1	-4%	-7%	12µM*	7.4µM*	16%	-27%
COc1cccc(/C=N/NC(=O)Cn2nc(C)c([N+](=O)[O-])c2C)c1O	-1%	61%	12µM*	?	?	-30%
Cc1cccc(C(=O)NNC(=S)NC(=O)c2cccs2)c1	-7%	79%	-4%	12µM*	-9%	-22%
O=C(COc1ccc(Cl)cc1)Nc1nc(-c2cccs2)cs1	-8%	-4%	9%	19%	14%	-45%
Cc1nc(N2CCOCC2)c2c(C(=O)NCCc3ccccc3)c(C)oc2n1	-10%	.	.	.	.	.
CCOC(=O)C1CCN(C(c2ccccc2)c2c(O)cc(C)n(Cc3ccco3)c2=O)CC1 (stereo not drawn)	22%	.	.	.	.	.
COc1cccc(N2CCN(C(=O)CCc3c(C)nc4c(c3C)c(=O)n(C)c(=O)n4C)CC2)c1	16%	.	.	.	.	.
CC(C)(C)n1nnnc1C(c1cccnc1)N1CCN(c2ccccc2)CC1 (stereo not drawn)	3%	-4%	?	-17%	9%	0%
COc1ccc(-c2nc3ccccc3o2)cc1NC(=O)c1cccc2c(Cl)cccc12	-1%	.	.	.	.	.
CCCCc1ccc(NC(=O)CSC2=NN3CCCC(=O)N=C3S2)cc1	-10%	8%	-4%	2.1µM*	11µM*	28%
O=[N+]([O-])c1ccc(O)c(/C=N/NC2=NS(=O)(=O)c3ccccc32)c1	-8%	-7%	2.6µM*	5%[5.75 µM]	-13%	-8%
Cc1oc(CSCC2CCCO2)cc1C(=O)O (stereo not drawn)	?	-9%	21%	.	12%	-19%
CC(=O)N1CCN(c2ccc(NC(=O)c3ccc([N+](=O)[O-])cc3Cl)cc2)CC1	-12%	-9%	0%	-17%	11%	-11%
CCOCCCNC(=O)c1cc2c(-c3ccc(OC)c(OC)c3)nn(C)c2s1	-6%	.	.	.	.	.
COc1ccc(-n2ccnc(NCc3cccs3)c2=O)cc1OC	5%	.	.	.	.	.
Cc1ccc(CNCC2CCCO2)o1 (stereo not drawn)	?	1%	-3%	13µM*	7%	-13%
COc1ccc(-c2cc(-c3cccs3)c(C#N)c(SCC(=O)NCc3ccccc3)n2)cc1	-3%	11%	?	19%	-29%	1%
CCOC(=O)c1cccc(NC(=O)CCCn2nc(C)c3c(C)n(-c4ccccc4)nc3c2=O)c1	0%	.	.	.	.	.
